RE007 growth inh = qHTS Assay for Inhibitors of the HIV-1 protein Vpr; S. pombe RE007 Vpr strain, BacTiter-Glo ATP luminescence, 24 h; Potency, µM (top dose mostly 92.2 µM), usual class: inhibitors; hit rate 0.21% among 360,000; active means well fitted falling curve with a large enough effect; inconclusive means small, poorly fitted or top-dose-only effect; inactive means no such curve, though single readings can be large or run the other way; further: nearly all actives have a fitted effect of over 50% in size
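Fission yeast RE007 carrying one integrated HIV-1 vpr copy, seeded at OD 0.01 in PMG+AL medium with 23 nL pinned compound. Grown 24 h at 30 degrees; viability read by BacTiter-Glo luminescence after 5 min.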
Pf growth 96h = Primary qHTS for delayed death inhibitors of the malarial parasite plastid, 96 hour incubation; Potency, µM (highest dose often 28.7 µM), actives largely listed as inhibitors; P. falciparum luciferase reporter growth, 96 h; hit rate 6.9% among 320,000; active means well fitted inhibition curve with a large enough effect; inconclusive means small, poorly fitted or top-dose-only effect, or another doubt; inactive means no such curve, though single readings can be large or run the other way
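Cell-based qHTS: luciferase-tagged P. falciparum in erythrocytes (2% hematocrit, 0.05% parasitemia final) incubated with compounds for 96 hours, 37 C, 5% CO2; luciferase detection reagent then added and luminescence measured.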
SARS PLP yeast = qHTS of Yeast-based Assay for SARS-CoV PLP; Potency, µM (highest dose often 32.9 µM), most hits filed as activators; hit rate 0.19% among 330,000; AID 485353, 2010; S. cerevisiae expressing SARS-CoV PLpro, growth rescue; further: nearly all actives have a fitted effect of over 55% in size
NS1 function inh = qHTS Assay for Inhibitors of Influenza NS1 Protein Function; Potency, µM (highest dose often 46.1 µM); hit rate 0.4% among 270,000; further: actives are rising curves; nearly all actives have a fitted effect of over 50% in size
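Growth recovery, yeast-based: influenza A NS1 expressed in S. cerevisiae causes slow growth, and suppressors are detected by OD600. The parent strain without NS1 is used as positive control.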
Pf growth 48h = Primary qHTS for delayed death inhibitors of the malarial parasite plastid, 48 hour incubation. P. falciparum luciferase growth in erythrocytes, 48 h. Potency, µM (doses to about 28.7 µM), usual class: inhibitors. hit rate 5.9% among 310,000. AID 504832, 2011; active means well fitted inhibition curve with a large enough effect; inconclusive means small, poorly fitted or top-dose-only effect, or another doubt; inactive means no such curve, though single readings can be large or run the other way
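Luciferase-expressing P. falciparum in infected erythrocytes (2% hematocrit, 0.1% parasitemia final) in RPMI 1640/0.5% Albumax were exposed to compound for 48 hours at 37 C, 5% CO2; growth read as luminescence.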
Each line names hits and unclear results; the compound was inactive in the other large screens. A selection: hits, their analogues and other compounds. The true share with any hit is near 9.5%. Unless noted, the call rests on the fitted dose curve.

CC(=O)c1cnc(-c2ccccn2)s1	Pf growth 96h inconclusive, Pf growth 48h 10µM (no result: NS1 function inh)
COc1cc2c3nnc(-c4ccc(F)cc4)c-3cn(Cc3ccccc3)c2cc1OC	Pf growth 96h 0.415µM, Pf growth 48h inconclusive
COc1cc(C2C(C#N)=C(N)OC3=C2C(=O)CCC3)cc(OC)c1OC(=O)N1CCOCC1 (stereo unspecified)	Pf growth 96h 4.65µM
CN1/C(=C\C(=O)C[n+]2ccc3ccccc3c2)C(C)(C)c2ccccc21	RE007 growth inh inconclusive, Pf growth 96h 1µM, Pf growth 48h inconclusive (no result: NS1 function inh)
CCc1ccccc1NC(=O)C1CCCN(c2ncnc3onc(-c4ccc(F)cc4)c23)C1 (stereo unspecified)	Pf growth 96h inconclusive, Pf growth 48h inconclusive
CCOc1ccc(C2N(c3ccc(F)cc3)C(=O)C3CCCN32)cc1 (stereo unspecified)	Pf growth 96h 4.15µM (no result: Pf growth 48h)
CCCNC(=O)c1ccc(N2CCC3(CC2)CC(c2ccccc2)=NO3)c(NC(=O)c2cccc(C)c2)c1	Pf growth 96h 1.9µM, NS1 function inh inconclusive, Pf growth 48h 8.3µM
Cc1ccc(S(=O)(=O)N2CCOCC2)cc1C(=O)N1CCC(Cc2ccccc2)CC1	none
CCC(=O)N(CCc1ccccc1)Cc1cc2cc(OC)ccc2[nH]c1=O	Pf growth 48h 2.08µM
COc1ccc(C2CC(c3ccccc3)=NN2C(=O)COC(=O)C2(C)CC2(Cl)Cl)cc1 (stereo unspecified)	Pf growth 96h 9.3µM, Pf growth 48h inconclusive
Cc1ccc([N+](=O)[O-])cc1S(=O)(=O)n1ccnc1C	Pf growth 48h 5.22µM
NNC(=O)CN1C(=O)Nc2ccc(Cl)cc2C1c1ccccc1 (stereo unspecified)	Pf growth 96h inconclusive, Pf growth 48h inconclusive
N#Cc1ccc(OCc2c(-c3ccccc3)nnn2CC(=O)O)cc1	none (no result: Pf growth 96h, SARS PLP yeast, NS1 function inh, Pf growth 48h)
O=C(N/N=C/c1sc(N2CCOCC2)nc1-c1ccccc1)c1ccccc1Cl	Pf growth 96h inconclusive, Pf growth 48h 10µM
COc1ccc(NC(=O)CN2CCN(CC(=O)Nc3ccc(OC)cc3)CC2)cc1	none
O=c1c(NCCc2ccccc2)c(-c2ccccc2)c1=O	Pf growth 48h 2.1µM
Brc1ccc(Nc2nc3ccccc3n3nnnc23)cc1	Pf growth 96h inconclusive (no result: RE007 growth inh, Pf growth 48h)
CCN(Cc1ccccc1)c1ccc(N=Nc2nn(C)c(C)c2[N+](=O)[O-])cc1	Pf growth 96h inconclusive, NS1 function inh inconclusive, Pf growth 48h 1.65µM
CCN1C(=O)[C@H]2[C@@H](c3ccc(C(F)(F)F)cc3)N[C@]3(CCCN(Cc4ccc(C)cc4)C3=O)[C@H]2C1=O	none (no result: Pf growth 96h, SARS PLP yeast, NS1 function inh, Pf growth 48h)
COc1ccc(N2CCN(c3ncnc4scc(-c5ccc(F)cc5)c34)CC2)cc1	Pf growth 96h 12µM, Pf growth 48h inconclusive
COc1ccc(-n2c(O)c(/C=N/NS(=O)(=O)c3cc(C)ccc3C)c3ccccc3c2=O)cc1OC	Pf growth 48h inconclusive
C#CCN[C@@H]1CCc2ccccc21	none (no result: RE007 growth inh, SARS PLP yeast, NS1 function inh)
Cc1ccc(NS(=O)(=O)c2cc3c4c(c2)CC(=O)N4CCC3)cc1C	Pf growth 48h 10µM
N=C(c1ccc2ccccc2c1)c1ccccc1Cc1ccccc1	none (no result: RE007 growth inh, Pf growth 96h, SARS PLP yeast, Pf growth 48h)
Cc1[nH]n(-c2ccccc2)c(=O)c1C(C[N+](=O)[O-])c1ccc(Cl)cc1 (stereo unspecified)	RE007 growth inh 28.2µM, Pf growth 96h inconclusive
CN(C)CCN(C(=O)CCS(=O)(=O)c1ccccc1)c1nc2c(F)cccc2s1	Pf growth 96h 2.62µM
CC(=O)c1ccc(Nc2ccc(-c3ccccc3F)nn2)cc1	none (no result: NS1 function inh)
CCn1cc(C2=NOC(C(=O)Nc3cc(OC)c(Cl)cc3OC)C2)c(C)n1 (stereo unspecified)	Pf growth 48h inconclusive
COCC(=O)OC1CCn2c1nc1c2C(=O)C(C)=C(NC(C)=O)C1=O (stereo unspecified)	none (no result: Pf growth 96h, SARS PLP yeast, NS1 function inh, Pf growth 48h)
O=C1N[C@@H](Cc2ccccc2)C(=O)N2[C@H]1C[C@]1([C@]34C[C@H]5C(=O)N[C@@H](Cc6ccccc6)C(=O)N5[C@H]3N(S(=O)(=O)c3ccccc3)c3ccccc34)c3ccccc3N(S(=O)(=O)c3ccccc3)[C@H]21	Pf growth 96h 0.74µM, Pf growth 48h 1.5µM (no result: NS1 function inh)
Cc1ccc(NC(=S)NC(NC(=O)c2ccco2)C(Cl)(Cl)Cl)cc1 (stereo unspecified)	Pf growth 48h 4.7µM (no result: Pf growth 96h)
CCOC(=O)N1C/C(=C\c2ccccc2)C(=O)/C(=C/c2ccccc2)C1	Pf growth 96h inconclusive, Pf growth 48h 4.65µM (no result: RE007 growth inh)
N=C(N)c1ccc2cc(OC(=O)c3ccc(N=C(N)N)cc3)ccc2c1	Pf growth 96h 1.07µM, Pf growth 48h 12µM (no result: RE007 growth inh, SARS PLP yeast, NS1 function inh)
O=C1C(=O)N(Cc2ccccc2)C(=O)N1CCOc1ccccc1	none
O=c1[nH]c2cc(Cl)cc([N+](=O)[O-])c2c2ccc(Cl)cc12	none (no result: Pf growth 96h, SARS PLP yeast, NS1 function inh, Pf growth 48h)
O=C(CN1CCN(S(=O)(=O)c2cccc(F)c2)CC1)Nc1ccnn1C1CCCC1	Pf growth 96h inconclusive, Pf growth 48h inconclusive (no result: NS1 function inh)
COc1ccc(CCC(=O)Nc2cccc(S(=O)(=O)N3CCCC3)c2)cc1OC	Pf growth 96h inconclusive, Pf growth 48h inconclusive (no result: NS1 function inh)
O=C(Nc1nc2ccccc2c(=O)s1)c1ccco1	RE007 growth inh inconclusive, Pf growth 48h 2.1µM
CC(=O)Nc1ccc(-c2csc(N/N=C(/C)c3ccccc3)n2)cc1	Pf growth 96h inconclusive, Pf growth 48h inconclusive
Cc1cc2c3c(c1)C1(C(=O)N3C(C)(C)CC2C)C(C#N)=C(N)OC2=C1C(=O)CC(C)(C)C2 (stereo unspecified)	Pf growth 96h inconclusive, Pf growth 48h 11.7µM
COc1ccc(-c2cc(C(=O)N3CCN(C(c4ccccc4)c4ccccc4)CC3)no2)cc1OC	Pf growth 48h 7.38µM
CCOC(=O)C1CCN(C(=O)CCC2CCCC2)CC1	none
CCc1ccc2[nH]c(=O)c(CN(CCN(CC)CC)C(=S)NCc3ccco3)cc2c1	Pf growth 48h 9.28µM
CC1(C(=O)NS(=O)(=O)c2ccc(Cl)cc2)CCN1C(=O)C/C=C/c1ccccc1 (stereo unspecified)	none (no result: Pf growth 96h, SARS PLP yeast, NS1 function inh, Pf growth 48h)
CCCCN1C(=O)NC(=O)C2(Cc3c(nc4c(C)cccn4c3=O)N3CCc4ccccc4C32)C1=O (stereo unspecified)	Pf growth 48h 9.28µM
Cc1cccc(C)c1NC(=O)CN(C)C(=O)C1CCN(c2ncnc3sc(C)c(C)c23)CC1	Pf growth 96h 7.4µM, Pf growth 48h inconclusive (no result: NS1 function inh)
Cc1ccc2nc(NC(=O)CN(C)S(=O)(=O)c3ccc(Br)s3)sc2c1	Pf growth 96h 9.3µM (no result: Pf growth 48h)
COc1ccc(CC(=O)NNC(=O)c2ccc(Br)o2)cc1	none
O=[N+]([O-])c1cc(S(=O)(=O)C(F)(F)F)ccc1NCC1CCCO1 (stereo unspecified)	none
C=CC[C@]12CCc3sccc3C1N(c1ccc(C(=O)OCC)cc1)C2=O (stereo partly specified)	Pf growth 96h inconclusive, Pf growth 48h 10.4µM (no result: NS1 function inh)
CCn1cc(C(=O)N[C@@H](CCSC)C(=O)NCCCOC)c(=O)c2cc3c(cc21)OCO3	Pf growth 48h inconclusive

High-throughput results from PubChem.
